Screening data: PubChem BioAssay, National Center for Advancing Translational Sciences (NCATS)
S2 tox = viability counter-screen for ATXN expression inhibitors; S2 cells (HEK-293 line with an ATXN2-luciferase reporter) viability, CellTiter-Fluor protease fluorescence, 24 h; Potency, µM (titrated, usually from 56.7 µM), hits mostly cytotoxic; 0.49% of 400,000 active; AID 651635; also: nearly all actives have a fitted effect of over 40% in size
DT40 TDP1 CPT = growth inhibition of DT40 Tdp1-/-;hTDP1 cells with camptothecin (screen for TDP1 inhibitors). chicken DT40 Tdp1-/-;hTDP1 cells + 20 nM CPT, ATP luminescence, 48 h. Potency, µM (top dose mostly 46.2 µM), actives largely listed as inhibitors. 12% of 420,000 active. AID 686979; also: nearly all actives have a fitted effect of over 55% in size
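Cell growth measured by CellTiter-Glo luminescence after a minimum 48 h, 37 C compound exposure with 20 nM CPT in Tdp1-knockout DT40 cells stably expressing hTDP1, seeded 400/well; qHTS titration format.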
TGFb inhibitor = blocks TGF-b signaling. 1.2% of 410,000 active. HepG2 CAGA-GFP TGF-b/SMAD3 reporter, GFP fluorescence, 18 h; TGF-beta stimulated, 500 pg/mL final. Potency, µM (top dose mostly 46.1 µM), actives largely listed as inhibitors; also: nearly all actives have a fitted effect of over 65% in size
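HEPG2 CAGA-GFP, 1000 cells/well; 2 h settle, 37 C; cpd via pin tool; TGF-b 500 pg/mL final; 18 h, 37 C; GFP imaging ex488/em500-530; %Activity normalised to -TGF-b and +DMSO controls; CRC fit, curve class.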
ATXN2 expr inh = ATXN2 expression inhibition | HEK-293 ATXN2-luciferase reporter, luminescence, 24 h | AID 1745845 | Potency, µM (top dose mostly 57 µM), actives largely listed as inhibitors | 0.72% of 360,000 active; also: nearly all actives have a fitted effect of over 55% in size
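ATXN2-luciferase reporter cells (luciferase flanked by upstream and downstream ATXN2 gene portions) were treated 24 h at 37 °C with compounds at up to 57 uM. SteadyGlo luminescence gave expression; GF-AFC fluorescence gave viability.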
TDP1 cell noCPT = qHTS for Inhibitors of human tyrosyl-DNA phosphodiesterase 1 (TDP1): qHTS in cells in absence of CPT; DT40 Tdp1-/- hTDP1 cells, no CPT, ATP luminescence, 48 h; Potency, µM (doses to about 46.2 µM), hits mostly inhibitors; 15% of 420,000 active; AID 686978, 2013; also: nearly all actives have a fitted effect of over 55% in size
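A cellular qHTS used chicken DT40 cells lacking endogenous Tdp1 but carrying stably transfected human TDP1. Compounds were applied without camptothecin, and cell growth kinetics were judged by ATP-dependent luminescence after ≥48 hr.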
HepG2 tox = HepG2 cytotoxicity, counter-screen for TGF-b inhibitors; HepG2 CAGA-GFP viability, ATP luminescence, 18 h; Potency, µM (highest dose often 46.1 µM), hits mostly cytotoxic; 0.76% of 410,000 active; AID 588856
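HepG2 CAGA-GFP cells (1000/well, DMEM with 1% FBS) received compound, then TGF-beta at 500 pg/mL final, and were incubated 18 hours at 37 degrees C. Viability was read by CellTiter-Glo luminescence. Media-only wells were set as complete cell-killing and DMSO as no toxicity.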
Large screens that a line does not name were inactive. An excerpt weighted towards active compounds, which were near 17% of everything screened. Calls follow the shape of the dose curve; as a rule, active = well fitted curve in the direction sought with a large enough effect; inconclusive = small, poorly fitted or top-dose-only effect, or another doubt; inactive = no such curve, though single readings can be large; an effect the other way counts as inactive or inconclusive.

COc1cccc(NC(=O)N2CCN(c3cccc(C)c3)C(C)C2)c1 (stereo not given)	DT40 TDP1 CPT inconclusive, TDP1 cell noCPT inconclusive
O=C(NCCO)c1nc(C(=O)c2ccccc2)c2ccccc2n1	DT40 TDP1 CPT 23µM, TDP1 cell noCPT inconclusive
COc1cc(/C=C/[N+](=O)[O-])ccc1OC(=O)c1cc2ccccc2oc1=O	DT40 TDP1 CPT inconclusive, TDP1 cell noCPT 25.9µM
O=C(O)C(=O)/C(=C\c1ccccc1)c1ccc2ccccc2n1	none
Nc1ncnc2c1ncn2[C@@H]1O[C@H](CNS(=O)(=O)c2ccc3c(c2)CCN(C(=O)C(F)(F)F)C3)[C@@H](O)[C@H]1O	none
C[C@H](CO)N1C[C@H](C)[C@@H](CN(C)S(=O)(=O)c2ccccc2)Oc2c(NS(=O)(=O)c3ccc(F)cc3)cccc2C1=O	none
NC(=S)N/N=C/c1coc2c(ccc3ccccc32)c1=O	none
CN(Cc1ccccc1)C(=O)c1ccc([N+](=O)[O-])o1	DT40 TDP1 CPT 23.1µM, TGFb inhibitor inconclusive, TDP1 cell noCPT inconclusive, HepG2 tox 20µM (no result: ATXN2 expr inh)
CCOC(=O)N1CCN(Cc2nc3cc(NC(=O)C(C)C)ccc3n2C(C)C)CC1	S2 tox inconclusive, DT40 TDP1 CPT 5.17µM, TDP1 cell noCPT 2.59µM
Cc1cc(=O)n(-c2ccc3ccccc3n2)[nH]1	DT40 TDP1 CPT 18µM, TDP1 cell noCPT 21µM
CCc1cnc(Nc2nc(C(N)Cc3ccc(F)cc3)cs2)nc1 (stereo not given)	DT40 TDP1 CPT 11.6µM, TGFb inhibitor inconclusive, ATXN2 expr inh inconclusive, TDP1 cell noCPT 18.4µM (no result: S2 tox)
CC(=O)c1sc2c(c1C)c(=O)n(-c1ccc(Cl)cc1)c(=O)n2Cc1cc(=O)n2cc(Cl)ccc2n1	none
COc1ccccc1CN1CCNC(=O)C1CC(=O)N(C)Cc1cnccn1 (stereo not given)	none
CCN1CCc2c(sc(NC(=O)c3ccc(S(=O)(=O)N(C)C4CCCCC4)cc3)c2C(N)=O)C1	DT40 TDP1 CPT inconclusive, TGFb inhibitor inconclusive, ATXN2 expr inh inconclusive, TDP1 cell noCPT inconclusive, HepG2 tox 11µM
O=C(Nc1cc(S(=O)(=O)N2CCOCC2)ccc1O)c1ccc(NS(=O)(=O)c2ccc(Cl)s2)cc1	none
O=C(NCCCN1CCOCC1)C(=O)N/N=C/c1ccccc1O	DT40 TDP1 CPT inconclusive, TDP1 cell noCPT inconclusive
CCOC(=O)C1CCN(C(=O)CCCn2nc(CC)n3c(cc4occc43)c2=O)CC1	TGFb inhibitor inconclusive
CC(=O)N1CCN=C1SCc1cccc(Cl)c1	none (no result: ATXN2 expr inh)
Cc1ccc(SCc2ccc(C(=O)N3CCCCC3)cc2)cc1	S2 tox inconclusive, TDP1 cell noCPT inconclusive (no result: ATXN2 expr inh)
Nc1nc2ccc(NC(=O)c3ccco3)cc2s1	none
Cc1nn(C2CCS(=O)(=O)C2)c(C)c1C=O (stereo not given)	DT40 TDP1 CPT inconclusive, TDP1 cell noCPT 20.6µM
O=C(O)c1cccnc1SC1CC(=O)N(Cc2ccccc2)C1=O (stereo not given)	DT40 TDP1 CPT 14.6µM, TDP1 cell noCPT 20.6µM
CC1(C)C(=O)C2C[C@]3(O)C4=CC(=O)OC(c5ccoc5)[C@]4(C)CCC3[C@](C)(C2=O)C1CC(=O)O (stereo not given in full)	none (no result: S2 tox, TGFb inhibitor, ATXN2 expr inh, HepG2 tox)
Cc1ccc(S(=O)(=O)N2CCN(c3nc(-c4cccs4)nc4c3ncn4COC(=O)C(C)(C)C)CC2)cc1	none (no result: S2 tox, TGFb inhibitor, ATXN2 expr inh, HepG2 tox)
Clc1cccc(Cl)c1/C=N/Nc1c(Cl)cncc1Cl	DT40 TDP1 CPT 2.06µM, TDP1 cell noCPT 3.26µM
C=CC1C(N2CCOCC2)C(C)(C)S1(=O)=O (stereo not given)	DT40 TDP1 CPT 23µM, TDP1 cell noCPT inconclusive
COc1ccc(CC(N)c2csc(Nc3nc(C)cnc3C)n2)cc1 (stereo not given)	DT40 TDP1 CPT 18.4µM, TDP1 cell noCPT 14.6µM
Cc1ccc(C)c(C(O)c2ncc(-c3ccc(F)cc3)[nH]2)c1 (stereo not given)	DT40 TDP1 CPT 16.4µM, TDP1 cell noCPT 14.6µM
Cc1cc(C=O)c(C)n1-c1ccc(N2CCOCC2)c([N+](=O)[O-])c1	DT40 TDP1 CPT inconclusive, TDP1 cell noCPT inconclusive
C/C=C(/C)C(=O)O[C@@H]1c2c(ccc3ccc(=O)oc23)O[C@@H]1C(C)(C)OC(=O)/C(C)=C\C	S2 tox inconclusive, DT40 TDP1 CPT inconclusive, TGFb inhibitor inconclusive, ATXN2 expr inh inconclusive, TDP1 cell noCPT 16µM
CS(=O)(=O)N1CCN(c2ccc([N+](=O)[O-])c(NCc3ccc(Cl)cc3)c2)CC1	DT40 TDP1 CPT 25.9µM, TGFb inhibitor inconclusive, ATXN2 expr inh inconclusive, TDP1 cell noCPT 18.4µM
CCOc1ccccc1N(CC(=O)Nc1cccnc1)S(=O)(=O)c1ccc(C)cc1	S2 tox inconclusive, DT40 TDP1 CPT 18µM, TDP1 cell noCPT inconclusive
COc1ccc(N2CCOCC2)c(NC(=O)c2ccc3c(c2)OCO3)c1	S2 tox inconclusive, DT40 TDP1 CPT inconclusive, TDP1 cell noCPT 21µM
CC(C)C1C(=O)N(Cc2cn(CC3CCCCC3)nn2)CCS(=O)(=O)N1Cc1ccc(-c2cccc(CO)c2)cc1 (stereo not given)	S2 tox inconclusive, DT40 TDP1 CPT 18µM, TGFb inhibitor inconclusive, TDP1 cell noCPT 8.2µM
CCN(CC)CCOC(=O)c1ccc(N/C=C(/C#N)c2nc(-c3cc4ccccc4oc3=O)cs2)cc1	DT40 TDP1 CPT 1.2µM, TDP1 cell noCPT 2.3µM
CCOC(=O)C1(C)NC(c2ccc(OC)c(OC)c2)C2C(=O)N(CC)C(=O)C21 (stereo not given)	S2 tox inconclusive
CCOC(=O)c1nnc(-c2ccc(C)cc2)nc1Oc1ccc(Cl)cc1Cl	DT40 TDP1 CPT inconclusive, TGFb inhibitor inconclusive, TDP1 cell noCPT 16.4µM
CCOc1cc(/C=C2\C(=O)ON=C2C)ccc1OCc1ccccc1	S2 tox inconclusive, DT40 TDP1 CPT inconclusive, ATXN2 expr inh inconclusive, TDP1 cell noCPT 15µM
COc1ccccc1C(=O)NCc1ccco1	none
C[C@@H]1CN([C@H](C)CO)S(=O)(=O)c2ccc(Br)cc2O[C@@H]1CN(C)C(=O)Nc1ccc(C(F)(F)F)cc1	S2 tox 22.4µM, DT40 TDP1 CPT 20.6µM, TGFb inhibitor inconclusive, ATXN2 expr inh inconclusive, TDP1 cell noCPT inconclusive
CC(=O)c1cccc(Nc2nc(-c3cccc([N+](=O)[O-])c3)cs2)c1	S2 tox inconclusive, DT40 TDP1 CPT inconclusive, TDP1 cell noCPT inconclusive
